Experiment [1] deals with Mitogen-activated protein kinase 10 (Mus musculus) (UniProt Q61831). The experiment is described as follows: JNK3 AlphaScreen Assay (AID 530; active means well fitted curve in either direction with a large enough effect, not every such curve was filed as active;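 further: kinase came from lysate of stimulated human HepG2 cells; signal reports phosphorylation of biotinylated GST-cJun 1-79 at Ser73 with 10 µM ATP; series mostly up to about 57 µM; on the % scale 0 is the no-effect control and ±100 the full control effect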). In a few lines: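 Inhibitors reduce antibody binding to phosphorylated biotin-cJun, lowering AlphaScreen luminescence. Lysates from HepG2 cells pre-activated by IL-1beta plus TNF-alpha supplied JNK3; compounds were titrated.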
Experiment [2] is described as follows: Cell Viability - HUV-EC-C (AID 542).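 Further: cells exposed to compound for 40 hours; on the % scale 0 is the no-effect control and ±100 the full control effect; nearly all actives have a fitted effect of over 35% in size.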 In a few lines: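 qHTS cytotoxicity: HUV-EC-C, 1000 cells/well, 5 hr settle, compound 40 hr 37 °C, CellTiter-Glo, luminescence. AC50 via Hill equation.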
Experiment [3] is described as follows: Cellular Toxicity (caspase-3) H-4-II-E (AID 663).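 Further: cells exposed to compound for 16 hr before readout; 0% = DMSO basal and 100% = 100 µM tamoxifen.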 The note with it: Potency: caspase-3 activation. In short, it runs like this: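 Luminescence from caspase-cleaved aminoluciferin substrate, read 20 min after reagent addition, reports caspase 3/7 activation in rat H-4-II-E cells after 16 hr compound exposure. Normalized to DMSO (basal) and 100 uM tamoxifen (100%); AC50 from Hill fits.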

A short description of experiment [4]: MultiTox-Fluor Cytotoxicity Assay - LYMP1-002 - Live Cells (AID 955). Further: on the % scale 0 is the no-effect control and ±100 the full control effect. In a few lines:
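Read-out is live-cell protease activity (cell-permeant GF-AFC substrate, fluorescence Ex/Em=405/510), where a decrease indicates acute toxicity. Human lymphoblastoid cells were treated 16 hours at 37 C in a concentration series, and AC50 values came from standard Hill modelling.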

Experiment [5] is described as follows: MultiTox-Fluor Cytotoxicity Assay - LYMP1-003 - Live Cells (AID 962).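 Further: 0% = DMSO only and full loss = 92 µM tetraoctylammonium bromide; cytotoxic hits lower the live-cell protease signal.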 In short, it runs like this:
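qHTS, 1536-well; 2500 cells/well LYMP1-003; 5 hr 37 C settle; cpd 16 hr 37 C; MultiTox-Fluor reagent 60 min RT; live-cell protease fluor. 405/510; Hill-fit AC50; tetraoctylammonium bromide pos. ctrl.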

The nature of experiment [6]: Cell Viability - LYMP1-003 - Assay at 40 hr (AID 964). Further: nearly all actives have a fitted effect of over 60% in size. Further: potency means the concentration at half of the fitted maximal effect. In short, it runs like this:
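Cells were seeded at 2500 per well and incubated 5 hr at 37 C. Compounds were added across a concentration series and left 40 hr at 37 C. CellTiter-Glo was added for 30 min at room temperature before luminescence reading.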

A short description of experiment [7]: Cell Viability - LYMP2-009 (AID 968). Further: nearly all actives have a fitted effect of over 55% in size. Further: potency means the concentration at half of the fitted maximal effect.
Experiment [8] can be described thus: Cell Viability - LYMP2-011 (AID 969).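 Further: 0% = DMSO only and full inhibition = 92 µM tetraoctylammonium bromide; nearly all actives have a fitted effect of over 60% in size.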 In short, it runs like this:
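2500 cells/well, 5 hr 37 C; compound added, 24 hr 37 C; CellTiter-Glo 30 min RT; luminescence. qHTS concentration-response, Hill-equation AC50. Tetraoctylammonium bromide positive control.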

A short description of experiment [9]: Cell Viability - LYMP2-017 (AID 972). Further: nearly all actives have a fitted effect of over 55% in size. Further: potency means the concentration at half of the fitted maximal effect. In short, it runs like this: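 2500 cells/well, 5 h 37 C; cpd 24 h 37 C in complete medium; CellTiter-Glo, 30 min RT; luminescence (ATP). AC50 via Hill fit, qHTS.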
A short description of experiment [10]: Cell Viability - LYMP2-021 (AID 974).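 Further: compound exposure lasts 24 hours at 37 °C; nearly all actives have a fitted effect of over 55% in size.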 Further: potency means the concentration at half of the fitted maximal effect. In a few lines: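 Plate 2500 lymphoblastoid cells per well and incubate 5 hr at 37 C. Add compounds over a concentration range and incubate 24 hr at 37 C. Add CellTiter-Glo, wait 30 min at room temperature, read luminescence.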
A short description of experiment [11]: Cell Viability - LYMP2-025 (AID 976).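 Further: series mostly up to about 92 µM; plate controls were DMSO only for no effect and tetraoctylammonium bromide control for full effect.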 In a few lines:
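Seed 2500 LYMP2-025 cells/well; 5 hr at 37 C; add compound; 24 hr at 37 C; add CellTiter-Glo; 30 min RT; read luminescence. AC50 from Hill-modelled concentration-response.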

Experiment [12] can be described thus: Cell Viability - LYMP2-006 (AID 978). Further: nearly all actives have a fitted effect of over 60% in size. Further: potency means the concentration at half of the fitted maximal effect. In a few lines: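 Human lymphoblastoid cells, 2500 per well, were preincubated 5 hr at 37 C, then exposed to compounds for 24 hr at 37 C in complete medium. Viability was read as intracellular ATP by CellTiter-Glo luminescence; AC50 from Hill-equation fits of qHTS concentration-response data.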
Experiment [13] can be described thus: Cell Viability - LYMP2-007 (AID 979).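 Further: cells exposed to compound for 24 h before reading; nearly all actives have a fitted effect of over 60% in size.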 Further: potency means the concentration at half of the fitted maximal effect. In a few lines: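 Luminescent ATP signal (CellTiter-Glo) serves as the viability read-out after 24 hr compound treatment of lymphoblastoid cells in complete medium at 37 C. Concentration-response data were fitted to the Hill equation to give AC50 values.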
The nature of experiment [14]: Cell Viability - LYMP2-024 (AID 988). Further: nearly all actives have a fitted effect of over 60% in size. Further: potency means the concentration at half of the fitted maximal effect. In short, it runs like this:
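Steps: seed 2500 cells/well, 5 hr 37 C; add compound, 24 hr 37 C; add CellTiter-Glo, 30 min room temperature; read luminescence. AC50 derived by Hill modelling of concentration-dependent ATP loss.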

A short description of experiment [15]: qHTS assay for small molecule activators of the nuclear factor-kappa B (NF-kB) signaling pathway (AID 651749; active means well fitted activation curve with a large enough effect in the signal ratio; the % refers to the signal ratio; further: series mostly up to about 77 µM; % of control where 0% means no effect). The note with it: NF-kB-bla ME-180 cells, beta-lactamase FRET ratio, 16 h; hits give high values. In a few lines:
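Screening used 2,000 ME-180 reporter cells per well exposed to pinned compound (23 nL) or DMSO; after 16 hr at 37C, beta-lactamase expression under NF-kB control was assessed through FRET.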
Background: Quantitative high-throughput screening tests each substance at several concentrations.

The nature of experiment [16]: qHTS assay for small molecule antagonists of the retinoid-related orphan receptor gamma (ROR-gamma) signaling pathway - cell viability counter screen (AID 720652; active means well fitted curve in the direction sought with a large enough effect in the repeat runs; an effect the other way counts as inactive or inconclusive;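 further: series mostly up to about 92 µM; compound exposure lasted 16 hr before ATP read; on the % scale 0 is the no-effect control and ±100 the full control effect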). In a few lines:
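Luminescence from CellTiter-Glo after 30 min at room temperature reported cellular ATP as the cytotoxicity measure. Cells were the CHO reporter line with doxycycline-induced ROR-gamma expression, exposed to compound for 16 hr at 37 C.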

In experiment [17] the target is Nuclear receptor subfamily 1 group I member 2 (Rattus norvegicus) (UniProt Q9R1A7). In words: qHTS assay for small molecule activators of the rat pregnane X receptor (rPXR) signaling pathway (AID 651751; call rule not given here; further: 0% is about no effect). To be noted: rPXR reporter cells, luciferase (One-Glo), 24 h.
Chain of Nuclear receptor subfamily 1 group I member 2 (Rattus norvegicus) (Q9R1A7 whole entry, looked up): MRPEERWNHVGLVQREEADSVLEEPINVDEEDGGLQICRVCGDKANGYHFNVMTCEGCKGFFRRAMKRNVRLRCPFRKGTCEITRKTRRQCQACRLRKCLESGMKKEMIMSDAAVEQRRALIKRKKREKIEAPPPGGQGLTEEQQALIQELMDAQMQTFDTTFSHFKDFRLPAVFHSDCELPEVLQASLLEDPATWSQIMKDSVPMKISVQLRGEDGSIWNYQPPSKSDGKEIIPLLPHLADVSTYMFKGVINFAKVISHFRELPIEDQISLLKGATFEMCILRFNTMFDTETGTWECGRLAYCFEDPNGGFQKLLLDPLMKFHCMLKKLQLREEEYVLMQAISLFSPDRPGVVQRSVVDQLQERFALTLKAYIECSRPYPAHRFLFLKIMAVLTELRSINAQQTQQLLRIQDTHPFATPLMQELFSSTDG
Experiment [18] can be described thus: qHTS assay for small molecule activators of the human pregnane X receptor (PXR) signaling pathway (AID 720659; call rule not given here; further: 0% is about no effect).
Experiment [19] in a line: Cell Viability - MRC5 (AID 434; calls by dose curve;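 further: potency means the concentration at half of the fitted maximal effect; cells exposed to compound for 40 hours at 37 °C; potency reflects cytotoxicity seen as loss of intracellular ATP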). To be noted: MRC5 lung fibroblast viability, qHTS. In short, it runs like this:
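MRC5 normal human lung fibroblasts (1500/well) were treated with compounds for 40 hr at 37 °C in complete medium, and viable cells were measured as intracellular ATP by CellTiter-Glo luminescence. AC50 came from Hill fits, normalized to DMSO and 100 uM tamoxifen.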

Experiment [20] can be described thus: Cell Viability - LYMP2-018 (AID 985).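 Further: compound exposure lasted 24 hr at 37 °C; nearly all actives have a fitted effect of over 50% in size.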 Further: potency means the concentration at half of the fitted maximal effect. In short, it runs like this:
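Luminescent ATP signal (CellTiter-Glo, read after 30 min at room temperature) reports viable cells after 24 hr compound treatment at 37 C. Concentration-response data were fitted to the standard Hill equation for AC50.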

Structures are written as SMILES. A number with no mark means an inactive call. Results filed as inconclusive are left out. Activity calls are given as the source filed them. Unless noted, the call rests on the fitted dose curve; in most records, active means well fitted curve in the direction sought with a large enough effect; inconclusive means small, poorly fitted or top-dose-only effect, or another doubt; inactive means no such curve, though single readings can be large; an effect the other way counts as inactive or inconclusive.

Consider `Clc1cc(Cl)c(Cl)c(Cl)c1`, for which the Potency result in experiment [1], in [2], in experiment [3], in [6], in experiment [7] and in [8] was “inactive” in each case. Moreover, the Potency result in experiment [9], in experiment [10], in [11], in [12], in experiment [13] and in experiment [14] was “inactive” throughout. Also, the Potency entry in [16] is “inactive”. For the same compound, the result in [4], in experiment [5] and in experiment [18] was inactive. Besides, in [15], the activation is -0.964%. For the same compound, in [17], the max response is -2.54%.
With `O=[N+]([O-])c1ccccc1O`, in [19], the Potency is greater than 92 µM. The Potency result in experiment [2], in experiment [3], in [6], in experiment [8], in [11] and in experiment [12] was “inactive” in each case. The Potency entry in experiment [13] and in [16] was “inactive” in each case. The outcome in [4], in experiment [5] and in [18] was inactive. In addition, the max response in experiment [17] was 0.314%.
With `C=CC(=O)OCC(C)C`, in experiment [19], the Potency is greater than 92 µM. The Potency entry in [1], in experiment [2], in [7], in [8], in experiment [10] and in experiment [11] was “inactive” throughout. The Potency result in experiment [12], in experiment [20], in experiment [14] and in experiment [16] was “inactive” throughout. For the same compound, the result in experiment [4], in experiment [5] and in experiment [18] was inactive. For the same compound, the activation in experiment [15] was 0.0391%. For the same compound, the max response in experiment [17] was -2.18%.
Consider `N#CC(Br)Br`, for which the Potency was greater than 92 µM in experiment [19], 50.1 µM (active) in experiment [7] and 39.8 µM (active) in experiment [13]. In addition, the Potency result in experiment [1], in experiment [2], in experiment [3], in experiment [6] and in experiment [11] was “inactive” in each case. Further, the compound was called inactive in experiment [4], in experiment [5] and in experiment [18]. Besides, the activation in experiment [15] was -1.36%. Besides, the max response in [17] was -7.42%.
For the compound `CN(C)c1ccc(N)cc1`, the Potency in [6] is 39.8 µM (active); in [9], 50.1 µM (active); in experiment [10] it was 63.1 µM (active); in experiment [12] it was 50.1 µM (active); in experiment [20], 63.1 µM (active); in [14], 50.1 µM (active).
As for `CCCCOCC1CO1` (configuration not stated), the Potency in experiment [19] was greater than 92 µM. In addition, the Potency result in experiment [1], in experiment [2], in experiment [3], in experiment [6], in experiment [7] and in experiment [8] was “inactive” in each case. Further, the Potency entry in experiment [9], in experiment [11], in experiment [13], in [20], in experiment [14] and in experiment [16] was “inactive” each time. Besides, the result in experiment [4], in experiment [5] and in experiment [18] was inactive. For the same compound, the max response in [17] is 2.3%.
For `c1ccc2c(c1)CCNC2`, the Potency in experiment [19] is greater than 92 µM. In addition, the Potency entry in experiment [1], in experiment [3], in experiment [7], in experiment [8], in [9] and in [10] was “inactive” in each case. Moreover, the Potency entry in experiment [11], in experiment [12], in [13], in experiment [20], in experiment [14] and in [16] was “inactive” throughout. In addition, the result in experiment [4] and in experiment [18] was inactive. In addition, the activation in experiment [15] was 0.526%. Moreover, in experiment [17], the max response is -0.393%.
On to `Nc1ccc(Cl)c(Cl)c1`, for which the Potency in experiment [19] was greater than 92 µM. The Potency entry in [1], in [2], in experiment [3], in experiment [6], in experiment [8] and in experiment [9] was “inactive” throughout. Moreover, the Potency result in [10], in experiment [11], in [12], in experiment [13], in experiment [20] and in [14] was “inactive” throughout. For the same compound, the compound was called inactive in experiment [4], in [5] and in experiment [18]. Further, the activation in experiment [15] is 0.145%. In experiment [17], the max response was 0.573%.
`c1ccc(N=NNc2ccccc2)cc1`: in [19], the Potency was greater than 92 µM. Further, the Potency result in experiment [2], in experiment [3], in [7], in experiment [8], in experiment [9] and in experiment [10] was “inactive” each time. Besides, the Potency result in experiment [11], in experiment [12], in experiment [20], in experiment [14] and in experiment [16] was “inactive” throughout. Besides, the call in experiment [4] and in experiment [5] was inactive.

Values taken from PubChem BioAssay (NCATS).
